# Several values for one entry are separate records, joined by “and”; a condition that tells them apart may be missing. Identical values can stand only once. Results filed as inconclusive are left out. A call without a number means that no potency is given here. Where a structure was tested more than once in an assay, its records may differ in their call. Activity calls are given as the source filed them. Unless noted, calls follow the shape of the dose curve; as a rule, active = well fitted curve in the direction sought with a large enough effect in the repeat runs; inconclusive = weak or mixed curves; inactive = no such curve, though single readings can be large; an effect the other way counts as inactive or inconclusive.
# What was measured:
# [1] = target: Thyrotropin receptor (Homo sapiens) (UniProt P16473); experiment: qHTS assay to identify small molecule agonists of the thyroid stimulating hormone receptor (TSHR) signaling pathway (AID 1224843; calls by dose curve; also: nearly all actives have a fitted effect of over 45% in size)
# Summary of the method: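 Agonist-mode screen: TSHR HEK293 cells received test chemicals for half an hour at room temperature, then HTRF cAMP detection reagents for one hour prior to fluorescence measurement. Each chemical ran as a 15-concentration series, triplicated.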
# [2] = qHTS assay to identify small molecule agonists of the hypoxia (HIF-1) signaling pathway - cell viability counter screen (AID 1224844; calls by dose curve; also: nearly all actives have a fitted effect of over 50% in size)
# Summary of the method: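 Same wells as the HIF-1 reporter screen; ME-180 cells carrying HRE-bla, 17 hr treatment at 37C; CellTiter-Glo luminescence read after 30 min at room temperature.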
# [3] = qHTS assay to identify small molecule agonists of H2AX - cell viability counter screen (AID 1224847; calls by dose curve; also: nearly all actives have a fitted effect of over 30% in size; also: potency is read from the fitted curve at half-maximal effect)
# Summary of the method: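 CHO-K1 cells plated overnight at 37C, then exposed 3 h at 37C to compounds at 15 concentrations (0.76% DMSO final). Viability by CellTiter-Glo luminescence after 30 min at room temperature.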
# [4] = qHTS RealTime-Glo MT Cell Viability Assay in HepG2 cells - 24 hour (AID 1224867); also: nearly all actives have a fitted effect of over 50% in size
# Summary of the method: (§1)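 HepG2 cells were seeded at 600 cells/well together with NanoLuc luciferase and a cell-permeant prosubstrate, preincubated 5 h at 37 C/5% CO2, then pin-dosed with compounds in DMSO. Nonlytic luminescence from viable cells was read at each time point.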
# [5] = qHTS RealTime-Glo MT Cell Viability Assay in HEK293 cells - 32 hour (AID 1224868); also: nearly all actives have a fitted effect of over 50% in size; also: potency is read from the fitted curve at half-maximal effect
# Summary of the method: (§2)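 HEK293 cells were seeded at 600 cells/well together with NanoLuc luciferase and cell-permeant prosubstrate, preincubated 5 h at 37 C/5% CO2, then given compound in DMSO by pintool. Luminescence from viable-cell prosubstrate reduction was read repeatedly over 40 h.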
# [6] = A CellTox Green Cytotoxicity Assay to monitor cytotoxicity in HEK293 cells - 0 hour (AID 1224869); also: nearly all actives have a fitted effect of over 50% in size
# Summary of the method: (§3)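 Homogeneous no-lysis format: HEK293 cell suspension mixed with CellTox Green reagent, seeded, incubated 5 h at 37 C/5% CO2, then dosed by pintool with compound in DMSO.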
# [7] = qHTS RealTime-Glo MT Cell Viability Assay in HepG2 cells - 40 hour (AID 1224870); also: nearly all actives have a fitted effect of over 50% in size
# Summary of the method: (§4)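 HepG2 cells (600/well) mixed with RealTime-Glo MT reagent, settled 5 h at 37 C/5% CO2 before compound addition. Nonlytic NanoLuc luminescence from viable-cell prosubstrate reduction read repeatedly during 40 h treatment at 37 C.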
# [8] = A CellTox Green Cytotoxicity Assay to monitor cytotoxicity in HEK293 cells - 40 hour (AID 1224871); also: nearly all actives have a fitted effect of over 45% in size
# Summary of the method: as §3
# [9] = qHTS RealTime-Glo MT Cell Viability Assay in HEK293 cells - 16 hour (AID 1224872); also: nearly all actives have a fitted effect of over 50% in size; also: potency is read from the fitted curve at half-maximal effect
# Summary of the method: as §2
# [10] = qHTS RealTime-Glo MT Cell Viability Assay in HepG2 cells - 8 hour (AID 1224873); also: nearly all actives have a fitted effect of over 55% in size
# Summary of the method: as §4
# [11] = qHTS RealTime-Glo MT Cell Viability Assay in HEK293 cells - 40 hour (AID 1224874); conditions: RealTime-Glo luminescence; max response: stronger effect = lower value; also: nearly all actives have a fitted effect of over 50% in size; also: potency is read from the fitted curve at half-maximal effect
# Summary of the method: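 Measured as luminescence from the same continuously cultured HEK293 wells at successive time points (0, 8, 16, 24, 32, 40 h) after compound addition. Reagent present from seeding; dosing at 5 h; incubation 37 C.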
# [12] = A CellTox Green Cytotoxicity Assay to monitor cytotoxicity in HEK293 cells - 24 hour (AID 1224875); also: nearly all actives have a fitted effect of over 45% in size
# Summary of the method: as §3
# [13] = A CellTox Green Cytotoxicity Assay to monitor cytotoxicity in HepG2 cells - 16 hour (AID 1224876); also: nearly all actives have a fitted effect of over 45% in size
# Summary of the method: (§5)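 Fluorescent DNA-binding dye, 600 HepG2 cells/well, 5 h preincubation then compound in DMSO; same plates read at 0–40 h, 37 C.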
# [14] = qHTS RealTime-Glo MT Cell Viability Assay in HepG2 cells - 32 hour (AID 1224877); also: nearly all actives have a fitted effect of over 55% in size
# Summary of the method: as §1
# [15] = A CellTox Green Cytotoxicity Assay to monitor cytotoxicity in HepG2 cells - 24 hour (AID 1224878); also: nearly all actives have a fitted effect of over 45% in size
# Summary of the method: as §5
# [16] = A CellTox Green Cytotoxicity Assay to monitor cytotoxicity in HepG2 cells - 40 hour (AID 1224879); also: nearly all actives have a fitted effect of over 40% in size
# Summary of the method: as §5
# [17] = qHTS assay to identify small molecule antagonists of the estrogen related receptor (ERR) signaling pathway from Tox21 library (AID 1224848); also: nearly all actives have a fitted effect of over 50% in size; also: potency is read from the fitted curve at half-maximal effect
# Summary of the method: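 Quantitative high-throughput format: ERR reporter cells (2,000/well) pre-incubated 6 h, treated 18 h at 37 C with compounds in DMSO alongside positive and negative controls, then read by ONE-Glo luminescence.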
# [18] = qHTS assay to identify small molecule agonists of the estrogen related receptor (ERR) signaling pathway from Tox21 library (AID 1224849; calls by dose curve; also: nearly all actives have a fitted effect of over 15% in size); conditions: ERR reporter cell line, ONE-Glo luciferase, 18 h
# Summary of the method: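 Reporter cells (ERR, NTP source) treated with Tox21 10K compounds 18 h, 37 C. Readout: ONE-Glo luminescence, 30 min RT.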
# [19] = qHTS assay to identify small molecule agonists of the hypoxia (HIF-1) signaling pathway (AID 1224846; active = well fitted activation curve with a large enough effect in the signal ratio in the repeat runs, not every such curve was filed as active; the % refers to the signal ratio)
# Summary of the method: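 In ME-180 cells bearing an HRE-bla construct, 17 h treatment with DMSO-dissolved compounds at 37C was followed by CCF4-AM loading to quantify reporter induction.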
# Thyrotropin receptor (Homo sapiens), sequence (P16473 whole entry, looked up): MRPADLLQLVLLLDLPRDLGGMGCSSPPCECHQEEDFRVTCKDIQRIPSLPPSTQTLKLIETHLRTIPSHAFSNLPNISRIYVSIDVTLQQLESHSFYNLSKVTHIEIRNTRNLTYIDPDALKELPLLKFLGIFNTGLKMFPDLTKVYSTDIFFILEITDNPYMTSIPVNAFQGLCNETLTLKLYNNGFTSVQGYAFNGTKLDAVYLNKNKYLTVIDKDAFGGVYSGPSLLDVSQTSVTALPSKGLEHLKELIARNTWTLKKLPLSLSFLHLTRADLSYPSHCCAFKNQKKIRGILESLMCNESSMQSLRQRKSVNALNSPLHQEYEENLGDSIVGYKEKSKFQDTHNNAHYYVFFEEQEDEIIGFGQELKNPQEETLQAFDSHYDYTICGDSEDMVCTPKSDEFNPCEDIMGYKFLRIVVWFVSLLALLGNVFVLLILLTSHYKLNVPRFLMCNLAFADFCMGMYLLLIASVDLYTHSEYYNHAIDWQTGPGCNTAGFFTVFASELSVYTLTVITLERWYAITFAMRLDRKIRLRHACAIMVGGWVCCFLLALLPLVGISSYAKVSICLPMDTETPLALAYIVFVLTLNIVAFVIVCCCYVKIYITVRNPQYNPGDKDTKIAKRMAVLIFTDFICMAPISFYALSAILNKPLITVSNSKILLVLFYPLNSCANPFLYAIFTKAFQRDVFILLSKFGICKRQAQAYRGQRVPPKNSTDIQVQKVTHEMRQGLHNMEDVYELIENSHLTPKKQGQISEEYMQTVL
smiles,measurement,setting,value
NC(=O)n1c(O)c(C(=O)c2cccs2)c2cc(Cl)ccc21,Potency,[1],inactive
same,Potency,[2],inactive
same,Potency,[3],inactive
same,Potency,[4],inactive
same,Potency,[5],inactive
same,Potency,[6],inactive
same,Potency,[7],inactive
same,Potency,[8],inactive
same,Potency,[9],inactive
same,Potency,[10],inactive
same,max response,[11],3.23% (inactive)
same,Potency,[12],inactive
same,Potency,[13],inactive
same,Potency,[14],inactive
same,Potency,[15],inactive
same,Potency,[16],inactive
Nc1c2c(nc3ccccc13)CCCC2,Potency,[1],inactive
same,Potency,[2],inactive
same,Potency,[3],inactive
same,Potency,[17],61.1 µM (active) and 54.5 µM (active) and inactive
same,"activity change, positive = activation",[18]; at 42.5 µM (top of the series),-6.1% (inactive)
same,"activity change, positive = activation",[18]; at 92.4 µM (top of the series),-44% (inactive) and -30.5% (inactive)
same,Potency,[4],inactive
same,Potency,[5],inactive
same,Potency,[6],inactive
same,Potency,[7],inactive
same,Potency,[8],inactive
same,Potency,[9],inactive
same,Potency,[10],inactive
same,max response,[11],-28% (inactive) and -11.6% (inactive) and 18.3% (inactive)
same,Potency,[12],inactive
same,Potency,[13],inactive
same,Potency,[14],inactive
same,Potency,[15],inactive
same,Potency,[16],inactive
Cc1cc(=O)oc2cc(O)ccc12,Potency,[1],inactive
same,Potency,[2],inactive
same,Potency,[3],inactive
same,Potency,[4],inactive
same,Potency,[5],inactive
same,Potency,[6],inactive
same,Potency,[7],inactive
same,Potency,[8],inactive
same,Potency,[9],inactive
same,Potency,[10],inactive
same,max response,[11],-14.5% (inactive) and -7.95% (inactive) and -6.84% (inactive)
same,Potency,[12],inactive
same,Potency,[13],inactive
same,Potency,[14],inactive
same,Potency,[15],inactive
same,Potency,[16],inactive
Nc1ccc(S(N)(=O)=O)cc1,Potency,[1],inactive
same,Potency,[2],inactive
same,outcome,[19],inactive
same,Potency,[3],inactive
same,Potency,[4],inactive
same,Potency,[5],inactive
same,Potency,[6],inactive
same,Potency,[7],inactive
same,Potency,[8],inactive
same,Potency,[9],inactive
same,Potency,[10],inactive
same,max response,[11],9.21% (inactive) and 0.884% (inactive) and 1.65% (inactive)
same,Potency,[12],inactive
same,Potency,[13],inactive
same,Potency,[14],inactive
same,Potency,[15],inactive
same,Potency,[16],inactive
CC(C)C(=O)Nc1ccc([N+](=O)[O-])c(C(F)(F)F)c1,Potency,[1],inactive
same,Potency,[2],inactive
same,Potency,[3],104 µM (active) and inactive
same,Potency,[17],25 µM (active) and 27.3 µM (active) and 13.3 µM (active)
same,"activity change, positive = activation",[18]; at 42.5 µM (top of the series),-30.7% (inactive)
same,"activity change, positive = activation",[18]; at 92.4 µM (top of the series),-65.7% (inactive) and -58.2% (inactive)
same,Potency,[4],inactive
same,Potency,[5],12.6 µM (active) and 19.5 µM (active) and 9.52 µM (active)
same,Potency,[6],inactive
same,Potency,[7],inactive
same,Potency,[8],inactive
same,Potency,[9],20 µM (active) and 19.5 µM (active) and 10.7 µM (active)
same,Potency,[10],inactive
same,Potency,[11],11.3 µM (active) and 21.9 µM (active) and 9.52 µM (active)
same,Potency,[12],inactive
same,Potency,[13],inactive
same,Potency,[14],inactive
same,Potency,[15],inactive
same,Potency,[16],inactive
